# Data from the supplement of paper PMC10849652.
# Of roughly 7,900 targets only a part is listed; those with a hit were picked by preference. About 0.6% of all pairs of compound and target were hits. A number with no mark means an inactive call.
# Compound: CS(=O)(=O)c1ccc(-c2cnc(N)c(C(=O)Nc3ccccc3)n2)cc1
# Test: log2 fold change, soluble protein after heating vs DMSO (PISA); higher = thermal stabilisation; K562 cells, 10 uM, 30 min; active = over 0.2 and 3.5 SD of the protein, either way, in both replicates (recomputed)
# Method in brief: (§1)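 K562 cells at 2×10^6 cells/mL were exposed to 10 μM compound for 30 min, then aliquots were heated for 3 min across 48°C-58°C, pooled, and extracted in PBS containing 0.5% NP-40 at 4°C. The supernatant after 21,000xg for 90 min was taken as soluble protein and measured by TMTpro 16plex LC-MS/MS with channel sums equalised. Thermal stability is reported relative to control samples, with values from duplicates. Fold changes are given on a log2 scale.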
# UniProt O60583, sequence (O60583 whole entry, looked up): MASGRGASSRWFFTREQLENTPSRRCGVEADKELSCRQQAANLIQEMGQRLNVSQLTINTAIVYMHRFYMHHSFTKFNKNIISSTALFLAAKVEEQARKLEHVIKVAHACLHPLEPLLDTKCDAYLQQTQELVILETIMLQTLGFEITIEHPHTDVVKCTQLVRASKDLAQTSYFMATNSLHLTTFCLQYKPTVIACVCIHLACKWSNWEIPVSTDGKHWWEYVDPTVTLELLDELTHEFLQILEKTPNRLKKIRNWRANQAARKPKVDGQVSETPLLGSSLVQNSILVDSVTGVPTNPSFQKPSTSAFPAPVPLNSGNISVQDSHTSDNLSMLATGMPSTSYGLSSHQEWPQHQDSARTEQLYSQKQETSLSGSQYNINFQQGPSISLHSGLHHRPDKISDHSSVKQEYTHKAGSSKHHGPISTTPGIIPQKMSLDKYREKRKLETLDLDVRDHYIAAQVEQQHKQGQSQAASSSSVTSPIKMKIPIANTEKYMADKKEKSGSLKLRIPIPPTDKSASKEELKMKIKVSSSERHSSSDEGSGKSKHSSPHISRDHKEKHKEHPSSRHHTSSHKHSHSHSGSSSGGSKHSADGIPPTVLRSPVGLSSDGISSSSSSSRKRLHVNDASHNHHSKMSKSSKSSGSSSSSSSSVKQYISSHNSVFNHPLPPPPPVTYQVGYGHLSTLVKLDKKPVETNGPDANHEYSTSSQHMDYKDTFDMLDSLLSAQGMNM
# UniProt P51911, sequence (P51911 whole entry, looked up): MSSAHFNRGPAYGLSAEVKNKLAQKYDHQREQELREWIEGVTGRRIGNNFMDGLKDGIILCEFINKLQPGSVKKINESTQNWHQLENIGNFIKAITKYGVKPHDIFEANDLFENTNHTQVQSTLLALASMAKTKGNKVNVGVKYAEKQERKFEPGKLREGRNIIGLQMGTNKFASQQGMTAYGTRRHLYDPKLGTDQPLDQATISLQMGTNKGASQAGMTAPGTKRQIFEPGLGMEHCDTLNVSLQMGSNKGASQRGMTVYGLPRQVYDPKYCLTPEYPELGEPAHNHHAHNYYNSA
# UniProt Q13286, sequence (Q13286 whole entry, looked up): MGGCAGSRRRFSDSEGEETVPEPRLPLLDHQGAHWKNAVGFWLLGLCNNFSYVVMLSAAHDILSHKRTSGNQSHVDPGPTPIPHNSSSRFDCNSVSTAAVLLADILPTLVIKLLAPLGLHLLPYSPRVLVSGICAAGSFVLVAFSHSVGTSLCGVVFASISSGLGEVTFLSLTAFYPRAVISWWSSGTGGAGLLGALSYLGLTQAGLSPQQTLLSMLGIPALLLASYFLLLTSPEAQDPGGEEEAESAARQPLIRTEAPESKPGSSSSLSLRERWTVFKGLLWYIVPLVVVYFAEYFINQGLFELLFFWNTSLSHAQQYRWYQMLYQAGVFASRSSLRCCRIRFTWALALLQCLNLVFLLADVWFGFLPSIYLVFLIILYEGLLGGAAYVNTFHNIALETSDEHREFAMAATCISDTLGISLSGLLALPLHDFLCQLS
# UniProt P30305, sequence (P30305 whole entry, looked up): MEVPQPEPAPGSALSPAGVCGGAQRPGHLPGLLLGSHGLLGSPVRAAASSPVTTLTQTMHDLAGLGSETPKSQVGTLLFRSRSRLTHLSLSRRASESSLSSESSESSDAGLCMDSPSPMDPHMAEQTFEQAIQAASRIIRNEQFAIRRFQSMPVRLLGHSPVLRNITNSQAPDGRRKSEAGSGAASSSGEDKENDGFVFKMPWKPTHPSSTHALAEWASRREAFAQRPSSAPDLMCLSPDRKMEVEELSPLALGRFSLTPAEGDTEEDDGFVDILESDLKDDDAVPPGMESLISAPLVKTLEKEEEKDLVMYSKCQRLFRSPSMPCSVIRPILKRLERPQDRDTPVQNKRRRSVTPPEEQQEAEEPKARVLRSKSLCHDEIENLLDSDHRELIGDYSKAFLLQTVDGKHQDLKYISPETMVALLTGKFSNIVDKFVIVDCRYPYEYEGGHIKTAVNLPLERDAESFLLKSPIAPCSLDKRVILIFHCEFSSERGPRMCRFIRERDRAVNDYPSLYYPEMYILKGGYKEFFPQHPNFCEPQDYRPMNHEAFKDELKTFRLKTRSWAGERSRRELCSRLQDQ
# UniProt Q9UHN6, sequence (Q9UHN6 whole entry, looked up): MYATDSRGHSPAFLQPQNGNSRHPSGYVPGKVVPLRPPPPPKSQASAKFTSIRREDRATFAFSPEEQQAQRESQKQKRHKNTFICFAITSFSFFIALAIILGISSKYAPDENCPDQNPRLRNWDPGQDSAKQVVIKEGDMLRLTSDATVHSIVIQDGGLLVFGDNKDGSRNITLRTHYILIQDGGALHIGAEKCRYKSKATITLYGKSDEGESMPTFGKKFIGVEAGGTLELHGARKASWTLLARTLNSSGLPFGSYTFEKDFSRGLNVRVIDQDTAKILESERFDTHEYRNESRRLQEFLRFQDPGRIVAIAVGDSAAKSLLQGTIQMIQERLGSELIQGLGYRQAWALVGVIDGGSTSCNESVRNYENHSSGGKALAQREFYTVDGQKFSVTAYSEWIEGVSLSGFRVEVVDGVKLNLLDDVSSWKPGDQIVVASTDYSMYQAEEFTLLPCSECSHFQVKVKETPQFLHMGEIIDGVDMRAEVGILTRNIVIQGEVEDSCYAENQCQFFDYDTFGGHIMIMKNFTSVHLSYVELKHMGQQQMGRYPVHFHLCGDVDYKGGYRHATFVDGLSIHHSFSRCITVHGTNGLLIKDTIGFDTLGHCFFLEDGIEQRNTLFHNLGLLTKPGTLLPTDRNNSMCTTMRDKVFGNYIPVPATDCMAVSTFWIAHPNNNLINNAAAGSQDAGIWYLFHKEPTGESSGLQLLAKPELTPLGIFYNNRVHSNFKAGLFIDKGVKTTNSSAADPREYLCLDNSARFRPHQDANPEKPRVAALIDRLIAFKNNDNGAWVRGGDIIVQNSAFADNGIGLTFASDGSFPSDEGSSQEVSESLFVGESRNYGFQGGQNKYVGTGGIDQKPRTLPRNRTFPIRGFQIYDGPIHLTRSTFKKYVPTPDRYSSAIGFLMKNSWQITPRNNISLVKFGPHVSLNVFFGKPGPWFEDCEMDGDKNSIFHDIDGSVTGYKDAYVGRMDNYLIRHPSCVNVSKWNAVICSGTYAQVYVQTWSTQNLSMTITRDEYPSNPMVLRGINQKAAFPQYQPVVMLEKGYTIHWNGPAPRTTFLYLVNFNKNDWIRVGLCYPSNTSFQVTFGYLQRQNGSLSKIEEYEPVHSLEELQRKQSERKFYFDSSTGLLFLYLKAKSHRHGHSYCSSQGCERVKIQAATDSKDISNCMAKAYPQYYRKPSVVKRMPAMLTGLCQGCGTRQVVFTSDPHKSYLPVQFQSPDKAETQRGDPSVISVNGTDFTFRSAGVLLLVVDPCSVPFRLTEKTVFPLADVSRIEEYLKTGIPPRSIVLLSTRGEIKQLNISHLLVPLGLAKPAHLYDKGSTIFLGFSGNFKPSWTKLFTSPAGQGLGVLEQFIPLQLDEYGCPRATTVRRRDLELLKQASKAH
# UniProt Q70SY1, sequence (Q70SY1 whole entry, looked up): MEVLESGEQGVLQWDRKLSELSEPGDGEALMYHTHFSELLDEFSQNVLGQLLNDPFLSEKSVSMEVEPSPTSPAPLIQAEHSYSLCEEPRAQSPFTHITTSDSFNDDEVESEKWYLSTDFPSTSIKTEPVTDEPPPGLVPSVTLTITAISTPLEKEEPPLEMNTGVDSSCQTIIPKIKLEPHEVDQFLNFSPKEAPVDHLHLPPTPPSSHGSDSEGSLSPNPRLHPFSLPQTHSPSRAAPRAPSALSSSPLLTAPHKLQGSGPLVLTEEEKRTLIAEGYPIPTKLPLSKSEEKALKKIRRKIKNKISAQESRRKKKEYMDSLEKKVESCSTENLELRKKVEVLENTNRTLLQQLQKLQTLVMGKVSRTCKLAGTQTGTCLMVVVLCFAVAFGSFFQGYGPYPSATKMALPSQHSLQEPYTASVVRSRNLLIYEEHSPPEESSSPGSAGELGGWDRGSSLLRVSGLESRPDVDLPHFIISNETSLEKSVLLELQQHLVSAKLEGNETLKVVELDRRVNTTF
# UniProt Q6UUV7, sequence (Q6UUV7 whole entry, looked up): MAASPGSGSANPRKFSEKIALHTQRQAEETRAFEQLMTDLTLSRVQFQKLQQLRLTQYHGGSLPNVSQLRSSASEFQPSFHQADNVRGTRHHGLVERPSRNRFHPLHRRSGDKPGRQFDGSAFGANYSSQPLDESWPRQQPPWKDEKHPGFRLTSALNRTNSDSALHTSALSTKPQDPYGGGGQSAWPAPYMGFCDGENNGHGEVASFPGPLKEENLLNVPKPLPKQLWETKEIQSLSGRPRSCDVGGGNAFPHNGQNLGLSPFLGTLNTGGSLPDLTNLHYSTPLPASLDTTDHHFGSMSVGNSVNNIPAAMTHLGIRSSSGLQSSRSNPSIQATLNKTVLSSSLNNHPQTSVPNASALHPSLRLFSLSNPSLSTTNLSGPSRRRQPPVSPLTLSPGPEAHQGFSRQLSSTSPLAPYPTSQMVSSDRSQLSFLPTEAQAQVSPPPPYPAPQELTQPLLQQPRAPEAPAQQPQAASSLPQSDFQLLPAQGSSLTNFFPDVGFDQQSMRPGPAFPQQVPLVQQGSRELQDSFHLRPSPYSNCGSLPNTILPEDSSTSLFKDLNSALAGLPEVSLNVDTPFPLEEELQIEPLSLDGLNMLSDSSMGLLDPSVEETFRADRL
# UniProt O75956, sequence (O75956 whole entry, looked up): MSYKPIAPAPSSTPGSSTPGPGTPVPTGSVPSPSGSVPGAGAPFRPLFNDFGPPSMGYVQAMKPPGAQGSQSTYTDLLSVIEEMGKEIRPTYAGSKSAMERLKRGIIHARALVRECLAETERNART
# UniProt Q96F85, sequence (Q96F85 whole entry, looked up): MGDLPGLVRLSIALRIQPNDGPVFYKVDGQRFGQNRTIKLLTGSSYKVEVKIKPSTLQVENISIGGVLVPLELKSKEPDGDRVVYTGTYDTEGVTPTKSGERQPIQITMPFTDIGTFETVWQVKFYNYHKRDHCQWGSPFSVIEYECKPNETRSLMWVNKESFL
# UniProt A8MTT3, sequence (A8MTT3 whole entry, looked up): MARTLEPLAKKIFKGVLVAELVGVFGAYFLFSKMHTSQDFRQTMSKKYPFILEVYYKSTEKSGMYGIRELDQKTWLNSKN
row,Target,log2 fold change
1,CORO2A (UniProt Q92828),-0.085
2,CLPTM1L (UniProt G5E9Z2),-0.317
3,CNN1 (UniProt P51911),-0.052
4,CCNT2 (UniProt O60583),-0.226
5,CCNDBP1 (UniProt O95273),0.016
6,CDC25B isoform 4 (UniProt P30305),-0.104
7,COMMD3-BMI1 (UniProt R4GMX3),0.074
8,CLN8 (UniProt Q9UBY8),-0.006
9,CD68 (UniProt P34810),-0.016
10,CRMP1 isoform 2 (UniProt Q14194),0.024
11,CRTC3 (UniProt Q6UUV7),-0.004

# Compound: C[C@@H](Oc1cc(-c2cnn(C3CCNCC3)c2)cnc1N)c1c(Cl)ccc(F)c1Cl [crizotinib]
# Test: as above
# Method in brief: as §1
row,Target,log2 fold change
1,CLINT1 (UniProt Q14677),0.166
2,CLCN5 isoform 2 (UniProt P51795),-0.321
3,CARD9 (UniProt Q9H257),-0.023
4,CNOT4 isoform 9 (UniProt O95628),-0.094
5,CLASP2 (UniProt O75122),-0.21
6,CLN3 (UniProt Q13286),-0.327
7,CCDC82 (UniProt Q8N4S0),0.148
8,CEBPZOS (UniProt A8MTT3),0.26 (active)
9,CREB3L2 (UniProt Q70SY1),0.098
10,CEMIP2 (UniProt Q9UHN6),0.075
11,CDK2AP2 (UniProt O75956),0.213

# Compound: C[C@@H]1COCCN1C2=NC(=NC(=C2)C3(CC3)S(=O)(=O)C)C4=C5C=CNC5=CC=C4
# Test: as above
# Method in brief: as §1
row,Target,log2 fold change
1,CCND3 (UniProt P30281),-0.271
2,CLPTM1L (UniProt G5E9Z2),0.073
3,CNRIP1 (UniProt Q96F85),0.209
4,CNN1 (UniProt P51911),0.045
5,CCNT2 (UniProt O60583),-0.148
6,CFAP47 (UniProt Q6ZTR5),0.099
7,CLN3 (UniProt Q13286),0.066
8,CCDC82 (UniProt Q8N4S0),-0.174
9,CDC25B isoform 4 (UniProt P30305),-0.216
10,COMMD3-BMI1 (UniProt R4GMX3),-0.031
11,"CCDC187, A0A1W2PQX5",-0.042
12,CREB3L2 (UniProt Q70SY1),-0.076
13,CEMIP2 (UniProt Q9UHN6),0.023
14,CA1 (UniProt E5RIF9),-0.134
15,CASP7 isoform 3 (UniProt P55210),0.3
16,CDK2AP2 (UniProt O75956),0.173
17,C5orf30 (UniProt Q96GV9),0.352
18,CRTC3 (UniProt Q6UUV7),0.177
